# In publication PMC7862700, “An all-to-all approach to the identification of sequence-specific readers for epigenetic DNA modifications on cytosine”:
# What was measured:
# Test in all cases: DAPPL (digital affinity profiling via proximity ligation, sequencing); 10 mM Tris-HCl pH 7.5, 50 mM NaCl, 1 mM DTT, 4% glycerol, room temperature, 30 min; GST-TFs on glutathione beads, 16-mer random dsDNA library, 0.1% formaldehyde crosslink after washing; high values mean tight binding
# Conditions in all cases: protein: recombinant; tags: N-terminal GST; dsDNA, one strand shown
# FLI1 = biological target: T1, FLI1 (Homo sapiens, UniProt Q01543 1-452)
# T1 sequence: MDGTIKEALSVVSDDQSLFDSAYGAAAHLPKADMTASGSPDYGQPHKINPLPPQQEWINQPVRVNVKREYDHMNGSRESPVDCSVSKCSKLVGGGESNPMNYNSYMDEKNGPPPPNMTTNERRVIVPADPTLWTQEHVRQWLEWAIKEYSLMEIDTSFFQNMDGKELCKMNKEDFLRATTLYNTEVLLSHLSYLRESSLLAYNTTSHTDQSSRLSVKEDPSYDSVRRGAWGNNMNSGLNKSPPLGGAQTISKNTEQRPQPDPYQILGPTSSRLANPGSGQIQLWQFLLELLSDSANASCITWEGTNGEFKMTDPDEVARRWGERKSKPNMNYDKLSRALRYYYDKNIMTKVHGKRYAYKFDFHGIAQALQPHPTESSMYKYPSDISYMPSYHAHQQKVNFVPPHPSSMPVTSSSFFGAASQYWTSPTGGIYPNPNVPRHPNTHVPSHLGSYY
# Summary of the method: (§1)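 Yeast served to express human transcription factors as GST fusions, which were then captured on glutathione beads and labelled with DNA barcodes. Pooled with a tag-only sample, they were incubated with 200 nmole of a 16-mer random double-stranded DNA library for 30 min at room temperature in Tris/NaCl/DTT/glycerol buffer, washed, crosslinked with 0.1% formaldehyde, ligated by proximity, amplified by PCR and sequenced. Dividing each hexamer's read frequency for a factor by its frequency for the tag-only sample gives the binding signal.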
# ELK1 = biological target: T2, ELK1 (Homo sapiens, UniProt P19419 1-428)
# T2 sequence: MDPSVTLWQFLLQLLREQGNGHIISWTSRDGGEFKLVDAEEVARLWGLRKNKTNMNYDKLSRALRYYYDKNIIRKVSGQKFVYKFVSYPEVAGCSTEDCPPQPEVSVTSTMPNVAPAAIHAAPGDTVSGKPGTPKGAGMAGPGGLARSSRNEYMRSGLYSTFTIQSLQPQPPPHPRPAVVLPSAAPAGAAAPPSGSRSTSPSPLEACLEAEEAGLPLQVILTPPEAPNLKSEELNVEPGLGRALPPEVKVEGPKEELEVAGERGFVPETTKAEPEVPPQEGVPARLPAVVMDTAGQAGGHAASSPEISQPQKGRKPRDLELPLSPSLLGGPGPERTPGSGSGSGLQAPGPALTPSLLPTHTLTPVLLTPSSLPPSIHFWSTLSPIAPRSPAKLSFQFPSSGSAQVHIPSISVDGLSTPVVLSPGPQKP
# Summary of the method: as §1
# GABPA = biological target: T3, GABPA (Homo sapiens, UniProt Q06546 1-454)
# T3 sequence: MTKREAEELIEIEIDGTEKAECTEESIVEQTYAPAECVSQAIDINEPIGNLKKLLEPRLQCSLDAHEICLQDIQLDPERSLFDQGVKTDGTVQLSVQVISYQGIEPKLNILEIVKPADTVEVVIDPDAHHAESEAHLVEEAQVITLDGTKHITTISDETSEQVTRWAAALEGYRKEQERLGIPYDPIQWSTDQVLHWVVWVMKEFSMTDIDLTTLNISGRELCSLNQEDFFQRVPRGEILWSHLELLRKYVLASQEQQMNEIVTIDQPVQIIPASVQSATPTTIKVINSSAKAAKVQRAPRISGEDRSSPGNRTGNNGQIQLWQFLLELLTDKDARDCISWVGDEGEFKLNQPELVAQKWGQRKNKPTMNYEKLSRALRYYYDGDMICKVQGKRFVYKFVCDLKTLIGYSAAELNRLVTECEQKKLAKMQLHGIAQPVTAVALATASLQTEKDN
# Summary of the method: as §1
# ELF1 = ELF1 (Homo sapiens, UniProt P32519 1-619)
# ELF1, sequence (P32519 whole entry): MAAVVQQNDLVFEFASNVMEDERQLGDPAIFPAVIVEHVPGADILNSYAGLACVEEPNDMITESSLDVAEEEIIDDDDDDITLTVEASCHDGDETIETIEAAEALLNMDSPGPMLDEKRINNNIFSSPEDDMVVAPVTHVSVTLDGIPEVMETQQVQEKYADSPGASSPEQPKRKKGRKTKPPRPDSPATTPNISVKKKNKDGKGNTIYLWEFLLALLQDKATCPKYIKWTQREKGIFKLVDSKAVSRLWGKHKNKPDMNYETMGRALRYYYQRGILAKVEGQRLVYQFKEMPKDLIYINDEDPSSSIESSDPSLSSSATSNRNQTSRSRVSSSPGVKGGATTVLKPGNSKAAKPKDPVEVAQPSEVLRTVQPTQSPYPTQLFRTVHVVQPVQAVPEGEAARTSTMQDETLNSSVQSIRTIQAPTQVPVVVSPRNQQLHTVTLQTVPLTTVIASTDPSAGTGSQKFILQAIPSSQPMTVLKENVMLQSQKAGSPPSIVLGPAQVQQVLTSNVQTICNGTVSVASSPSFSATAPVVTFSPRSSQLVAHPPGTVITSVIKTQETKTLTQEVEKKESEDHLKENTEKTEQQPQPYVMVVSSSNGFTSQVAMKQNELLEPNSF
# Summary of the method: as §1
# SPI1 = SPI1 (Homo sapiens, UniProt P17947 1-270)
# Summary of the method: as §1
# SPIB = SPIB (Homo sapiens, UniProt Q01892 1-262)
# SPIB, sequence (Q01892 whole entry): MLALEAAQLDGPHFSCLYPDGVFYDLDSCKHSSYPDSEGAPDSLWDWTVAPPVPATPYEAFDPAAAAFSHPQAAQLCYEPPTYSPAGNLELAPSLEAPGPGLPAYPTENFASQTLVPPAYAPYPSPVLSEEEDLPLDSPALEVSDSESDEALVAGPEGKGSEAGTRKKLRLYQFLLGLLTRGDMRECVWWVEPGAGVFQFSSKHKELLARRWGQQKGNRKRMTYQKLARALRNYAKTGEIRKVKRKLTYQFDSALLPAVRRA
# Summary of the method: as §1
# ERG = biological target: T4, ERG (Homo sapiens, UniProt P11308 1-479)
# T4 sequence: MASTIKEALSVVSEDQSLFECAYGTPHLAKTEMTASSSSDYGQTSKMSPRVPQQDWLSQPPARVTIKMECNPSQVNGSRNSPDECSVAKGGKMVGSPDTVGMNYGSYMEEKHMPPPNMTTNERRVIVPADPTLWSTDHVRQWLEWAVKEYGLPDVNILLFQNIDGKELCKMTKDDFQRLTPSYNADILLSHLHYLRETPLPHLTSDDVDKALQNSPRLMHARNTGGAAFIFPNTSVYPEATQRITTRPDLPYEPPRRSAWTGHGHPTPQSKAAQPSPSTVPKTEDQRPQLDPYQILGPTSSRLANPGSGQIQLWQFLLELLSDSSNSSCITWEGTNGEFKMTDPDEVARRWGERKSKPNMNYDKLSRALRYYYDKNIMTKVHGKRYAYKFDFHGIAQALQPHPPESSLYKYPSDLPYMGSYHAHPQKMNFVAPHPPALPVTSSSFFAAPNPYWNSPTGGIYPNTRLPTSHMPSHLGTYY
# Summary of the method: as §1
# EHF = biological target: T5, EHF (Homo sapiens, UniProt Q9NZC4 1-300)
# T5 sequence: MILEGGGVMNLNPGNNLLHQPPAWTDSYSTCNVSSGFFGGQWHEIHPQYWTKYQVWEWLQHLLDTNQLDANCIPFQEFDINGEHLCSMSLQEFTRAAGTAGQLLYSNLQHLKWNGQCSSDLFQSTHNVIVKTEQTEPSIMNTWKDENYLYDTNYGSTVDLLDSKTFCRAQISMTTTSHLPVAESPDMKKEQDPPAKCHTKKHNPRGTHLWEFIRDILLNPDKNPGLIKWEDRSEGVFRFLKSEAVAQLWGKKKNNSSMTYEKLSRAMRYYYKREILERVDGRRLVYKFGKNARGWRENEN
# Summary of the method: as §1
# ELK3 = biological target: T6, ELK3 (Homo sapiens, UniProt P41970 1-407)
# T6 sequence: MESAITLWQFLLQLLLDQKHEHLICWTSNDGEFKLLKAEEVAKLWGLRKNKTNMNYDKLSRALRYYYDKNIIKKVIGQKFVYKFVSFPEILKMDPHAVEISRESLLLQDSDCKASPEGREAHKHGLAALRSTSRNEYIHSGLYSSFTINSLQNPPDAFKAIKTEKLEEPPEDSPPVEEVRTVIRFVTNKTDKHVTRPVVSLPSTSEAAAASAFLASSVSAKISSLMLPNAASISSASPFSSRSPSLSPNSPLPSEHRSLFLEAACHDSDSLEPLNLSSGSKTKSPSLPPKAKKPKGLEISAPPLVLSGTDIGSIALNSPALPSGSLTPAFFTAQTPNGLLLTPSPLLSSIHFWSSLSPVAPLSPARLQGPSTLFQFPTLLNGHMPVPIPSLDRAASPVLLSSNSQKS
# Summary of the method: as §1
Sequence,binding signal (FLI1),binding signal (ELK1),binding signal (GABPA),binding signal (ELF1),binding signal (SPI1),binding signal (SPIB),binding signal (ERG),binding signal (EHF),binding signal (ELK3)
GTTTGG,"1.07 fold enrichment (6-mer frequency, TF over GST control)","1.07 fold enrichment (6-mer frequency, TF over GST control)","1.04 fold enrichment (6-mer frequency, TF over GST control)","1.05 fold enrichment (6-mer frequency, TF over GST control)","1.01 fold enrichment (6-mer frequency, TF over GST control)","1.1 fold enrichment (6-mer frequency, TF over GST control)",–,–,–
TAACAG,"1.06 fold enrichment (6-mer frequency, TF over GST control)","1.05 fold enrichment (6-mer frequency, TF over GST control)",–,"1.09 fold enrichment (6-mer frequency, TF over GST control)","1.11 fold enrichment (6-mer frequency, TF over GST control)","1.09 fold enrichment (6-mer frequency, TF over GST control)","1.01 fold enrichment (6-mer frequency, TF over GST control)","1.07 fold enrichment (6-mer frequency, TF over GST control)","1.07 fold enrichment (6-mer frequency, TF over GST control)"
TCATAA,"1.03 fold enrichment (6-mer frequency, TF over GST control)","1.05 fold enrichment (6-mer frequency, TF over GST control)","1.03 fold enrichment (6-mer frequency, TF over GST control)","1.02 fold enrichment (6-mer frequency, TF over GST control)","1.06 fold enrichment (6-mer frequency, TF over GST control)",–,–,–,–
ATAGGT,"1.08 fold enrichment (6-mer frequency, TF over GST control)","1.01 fold enrichment (6-mer frequency, TF over GST control)",–,–,"1.01 fold enrichment (6-mer frequency, TF over GST control)","1.04 fold enrichment (6-mer frequency, TF over GST control)","1.01 fold enrichment (6-mer frequency, TF over GST control)","1.04 fold enrichment (6-mer frequency, TF over GST control)",–
ACCGAA,"1.09 fold enrichment (6-mer frequency, TF over GST control)","1.04 fold enrichment (6-mer frequency, TF over GST control)","1.05 fold enrichment (6-mer frequency, TF over GST control)","1.11 fold enrichment (6-mer frequency, TF over GST control)","1.06 fold enrichment (6-mer frequency, TF over GST control)","1.01 fold enrichment (6-mer frequency, TF over GST control)",–,"1 fold enrichment (6-mer frequency, TF over GST control)","1.01 fold enrichment (6-mer frequency, TF over GST control)"
CCGCGC,"1.12 fold enrichment (6-mer frequency, TF over GST control)","1.16 fold enrichment (6-mer frequency, TF over GST control)",–,"1.18 fold enrichment (6-mer frequency, TF over GST control)","1.14 fold enrichment (6-mer frequency, TF over GST control)","1.24 fold enrichment (6-mer frequency, TF over GST control)","1.2 fold enrichment (6-mer frequency, TF over GST control)","1.05 fold enrichment (6-mer frequency, TF over GST control)","1.24 fold enrichment (6-mer frequency, TF over GST control)"
CGCCAA,"1.03 fold enrichment (6-mer frequency, TF over GST control)","1.02 fold enrichment (6-mer frequency, TF over GST control)","1.03 fold enrichment (6-mer frequency, TF over GST control)","1.08 fold enrichment (6-mer frequency, TF over GST control)","1.04 fold enrichment (6-mer frequency, TF over GST control)","1.02 fold enrichment (6-mer frequency, TF over GST control)",–,"1.04 fold enrichment (6-mer frequency, TF over GST control)","1.06 fold enrichment (6-mer frequency, TF over GST control)"
